# Results reported in publication PMC12864922, “TDP-43 directly inhibits mRNA accumulation in neurites through modulation of mRNA stability”.
# Whole data set: some 9,900 sequences, median “r (bound/input frequency ratio)” near 0.7, cut for the highest 2% near 6.5. Only a selection was taken, and the highest values are over-represented in it overall.
# B1: ENSMUSG00000031028.651|Tub (ssRNA)
# RNA: GGGAGUUCUACAGUCCGACGAUCGCUUCGAUAUCCGCAUGCUAGCUGAAAUGUAGAGUGUUCUAUAGAGCAUCUCAGUAGCAUAGAAGGAGAAGCCCAGCUCCAACCUCCUGGACCCCAUACUGGUGACCAGCUUGGUGAGGACAGGCAAAAUUUCUCUAGCUGAGAGCACACUUAGCCAGUUUUCACGCCUAGAACAUAUAUGUCGAUUUGCACAUGAUUGUCUUUUCCUAUUUUGGAGUGGUCAGACAUUUUAUUUUUGUUCAAAAUUAUCUGGAGUUUUAGACAAACUUGCAAAACUGUGCUCUUGCGGUCGCACUAGUGUGGAAUUCUCGGGUGUCAAGG
# B2: ENSMUSG00000090935.711|Synj2bp (ssRNA)
# RNA: GGGAGUUCUACAGUCCGACGAUCGCUUCGAUAUCCGCAUGCUAAAGAACUGGGCUAAGUCCAGAGCUCUGCUCUCUGAGCAUCUGCCCCAGAUACAGAGGCAGAGUAUGAAGUGGAACAUUGUUUUAUUCCUAGGUGCUCAGGACAGACUGAUCAACCUCCAGUAACAUAUGUGGUUAGUAAGUGCUUCAGCUUGUGUAGCCAUUAAUAACCAAGUCAUAGGAUUGUGAAUCUAAAAUACUCCUGGGUAAAAUUUGUAUUAGAAUGGAAAAAAAAAUGAGGGUCAGAAAGGUGAGCUAACUUCCUCUUGCGGUCGCACUAGUGUGGAAUUCUCGGGUGUCAAGG
# B3: ENSMUSG00000029636.217|Wasf3|154:158;247:254 (ssRNA)
# RNA: GGGAGUUCUACAGUCCGACGAUCGCUUCGAUAUCCGCAUGCUAAUAAGUCUGUGAUAUCCGCAGGCUUGGGUUACAGGGAGGACCUUGCAGAGGGACCAGGACACUGCCUUCCCUUAGGUGCAUUAUUUACGUGGCCUGCAGCUCUUAAUAUCUCUCACUGUUUAUGAAAAGAAAGAUUCAGAUCCGGGGUGACAUACACACAGUUGACAGGGAAUGCCUGUGGGAUAAUUAAAAAUGGUUUUUGCUCAUGAGUUUGGGAUGUCACCCAGCCGCCCACAUCGCCUGCUAACACACACGACGCCCUCUUGCGGUCGCACUAGUGUGGAAUUCUCGGGUGUCAAGG
# B4: ENSMUSG00000031028.206|Tub (ssRNA)
# RNA: GGGAGUUCUACAGUCCGACGAUCGCUUCGAUAUCCGCAUGCUACCAGAGAUGAAACCCCUCCGAGUUAAUGUAUAAGGUUGGAAACCUUUCAGUAGGGAAUCAGGCAGUUCCCUGUUGAAAGUUGUCUGAGUUUUUGCACACCAUUCUGAUCUGAUGUGGCCUGUGCCUGGCUCCUCUAUGAGGACUUCGAGCUGUGCACAGACCUUAGCAGGACCACUGCACACUUUGUGUCUGUGUGACAGGCAGCCCAAGGGUUCUGGGGCUGGGCUUGGACACGCCCUCCAUUGGGAUGGCACCACUCACUCUUGCGGUCGCACUAGUGUGGAAUUCUCGGGUGUCAAGG
# B5: ENSMUSG00000058297.231|Spock2 (ssRNA)
# RNA: GGGAGUUCUACAGUCCGACGAUCGCUUCGAUAUCCGCAUGCUAAACCAUGCCCCAGACUCUAUUUAAAGCCCUAUAGCAUAUAUGAAUAGAGAACGGUGUAUCUAUCAGAGGGGACCACACUGAGCAGCUAGGCCCUGAUGCCAUGCCUCAGCACGCCCUCAGACCUCCAGGCCGGGUGGAAGGGGCUUUUACCCAGAUGUCCUGUGGGGUUUUGUGUGUCUAUUGCUCCCCACUUCCCCCUCUCAAAGGAAAUUUCCUUGAUAUAUUUGAUGAAGAAUUCCUUACCUGGGCCUCUGAUACCCCUCUUGCGGUCGCACUAGUGUGGAAUUCUCGGGUGUCAAGG
# B6: ENSMUSG00000061578.43|Ksr2|85:91;96:100 (ssRNA)
# RNA: GGGAGUUCUACAGUCCGACGAUCGCUUCGAUAUCCGCAUGCUAAGCCACAGACUGAGCACACCACCUCGGACUGUGGAGACCAAGACACAUGCCCAGUGGGCAGACUCAGACUCACACGCUGGACCACACACACCGCAACACACUACACAUGGACAGGGCCAACUGCUAUCCUUCUGCCUGGACGAGCCAGCUGUGGAGUGUCCCAGCUGUGCUAUCCUGGAACACAGAACCAGGAUGGAACCAGAAACAAUACACCUGCUCCGUUGUCAAGGCUUCUAGGCCAAGGUCAGGGUAGGGAGGUGCUCUUGCGGUCGCACUAGUGUGGAAUUCUCGGGUGUCAAGG
# B7: ENSMUSG00000029636.220|Wasf3 (ssRNA)
# RNA: GGGAGUUCUACAGUCCGACGAUCGCUUCGAUAUCCGCAUGCUACAGGCUUGGGUUACAGGGAGGACCUUGCAGAGGGACCAGGACACUGCCUUCCCUUAGGUGCAUUAUUUACGUGGCCUGCAGCUCUUAAUAUCUCUCACUGUUUAUGAAAAGAAAGAUUCAGAUCCGGGGUGACAUUGUGUCAGUUGACAGGGAAUGCCUGUGGGAUAAUUAAAAAUGGUUUUUGCUCAUGAGUUUGGGAUGUCACCCAGCCGCCCACAUCGCCUGCUAUGUGUGUGGACGCCUGUCCGCUUGGCCAGCUACUCUUGCGGUCGCACUAGUGUGGAAUUCUCGGGUGUCAAGG
# B8: ENSMUSG00000029636.163|Wasf3 (ssRNA)
# RNA: GGGAGUUCUACAGUCCGACGAUCGCUUCGAUAUCCGCAUGCUACAUGGAAGCUUGGCUUUAGCUGAGAGAUGCCACCAGCUGUUCACAACCCAUGGUGCUGUGGCUAGAUUCCUGCUCAGUCUCUCAAACAGGGCCACACCCCUCCUGAAGCACAGCUCUCUUCUCUCCUGUUGUCGGCACAUUUUCAAUUUUAAAAAGUACCUCACAAGAUAAACUUGAUUCAGCCAGUUGCCCGGGCAGAGACCUGACUUCCCCUCUCCUGCCCUGAUCCUUUUUACCAAAUGGCGAUUCCAUAGUCCUGGCUCUUGCGGUCGCACUAGUGUGGAAUUCUCGGGUGUCAAGG
# Molecular target: TDP-43 (Homo sapiens, UniProt Q13148 1-414)
# Sequence (Q13148 whole entry): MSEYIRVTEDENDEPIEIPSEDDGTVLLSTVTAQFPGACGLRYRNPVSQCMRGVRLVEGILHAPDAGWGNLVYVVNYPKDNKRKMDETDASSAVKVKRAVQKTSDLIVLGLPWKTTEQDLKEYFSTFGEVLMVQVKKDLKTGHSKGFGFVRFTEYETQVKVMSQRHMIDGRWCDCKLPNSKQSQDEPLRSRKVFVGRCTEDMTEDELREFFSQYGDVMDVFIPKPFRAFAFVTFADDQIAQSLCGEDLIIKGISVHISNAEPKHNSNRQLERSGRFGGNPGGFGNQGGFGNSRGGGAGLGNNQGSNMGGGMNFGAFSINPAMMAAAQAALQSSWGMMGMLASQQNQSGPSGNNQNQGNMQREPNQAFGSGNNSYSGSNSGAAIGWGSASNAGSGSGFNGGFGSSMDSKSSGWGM
# Experiment: RNA Bind-n-Seq with designed 260-mer pool; 25 mM Tris-HCl, 150 mM KCl, 3 mM MgCl2, BSA (printed 500 mg/mL), 20 units/mL SUPERase IN; pH not stated; 500 nM RNA pool, 1 h, 4 C; TDP-43 5, 50, 500 nM; high values mean tight binding
# Details: protein: recombinant; tags: SBP (GST cleaved off with PreScission; pGEX-GST-SBP)
# In short: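 The incubation lasted 1 h at 4 °C and used 500 nM of an in vitro-transcribed 260-nt 3′ UTR oligo pool with recombinant SBP-tagged TDP-43 at 5, 50 or 500 nM immobilized on streptavidin beads. It took place in 25 mM Tris-HCl, 150 mM KCl, 3 mM MgCl2, BSA and SUPERase IN. Bound RNA was washed, eluted with biotin, converted to cDNA, PCR-amplified and sequenced to give R, each oligo's normalized abundance in the bound sample divided by that in input. Two independent protein batches provided the duplicates.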
row,Binder,binding signal
1,B1,0.18 R (bound/input frequency ratio)
2,B2,1.47 R (bound/input frequency ratio)
3,B3,1.49 R (bound/input frequency ratio)
4,B4,1.26 R (bound/input frequency ratio)
5,B5,0.453 R (bound/input frequency ratio)
6,B6,0.525 R (bound/input frequency ratio)
7,B7,3.17 R (bound/input frequency ratio)
8,B8,0.217 R (bound/input frequency ratio)
